Screening data: PubChem, The Scripps Research Institute Molecular Screening Center
m5-HT2A agonist – mouse HTR2A agonism via beta-arrestin recruitment; CHO-K1 mHTR2A beta-arrestin complementation, luminescence; percent of 30 µM serotonin response; activation, % at 7.6 µM; 360,000 tested, 0.66% active;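 active = activation above a run cutoff, the mean activation of all tested compounds plus 3 SD, cut at about 14% in these data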;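 note: 0% = plate median of compound wells and 100% = 30 µM serotonin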
MOR-DOR ag – agonists of human mu-delta opioid receptor heterodimerization | cells, OPRM1-OPRD1 heterodimerization, luminescence | P35372+P41143 | 340,000 tested, 0.3% active | AID 504326 | activation, % at 9.3 µM; in the data active = activation above about 18%;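 note: 0% = vehicle-treated cells and 100% = reference agonist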
Target sequence (P35372 whole entry, looked up): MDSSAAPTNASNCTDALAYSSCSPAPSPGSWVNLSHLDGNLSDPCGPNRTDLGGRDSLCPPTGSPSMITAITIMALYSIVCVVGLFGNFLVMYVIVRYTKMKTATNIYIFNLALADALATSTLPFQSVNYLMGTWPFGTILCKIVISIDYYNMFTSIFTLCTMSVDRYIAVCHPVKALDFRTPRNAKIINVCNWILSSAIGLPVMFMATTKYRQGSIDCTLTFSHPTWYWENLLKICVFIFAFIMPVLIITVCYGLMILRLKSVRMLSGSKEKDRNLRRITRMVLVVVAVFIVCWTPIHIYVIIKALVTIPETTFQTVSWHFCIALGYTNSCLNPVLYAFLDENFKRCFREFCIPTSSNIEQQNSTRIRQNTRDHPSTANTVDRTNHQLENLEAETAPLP
Target sequence (P41143 whole entry, looked up): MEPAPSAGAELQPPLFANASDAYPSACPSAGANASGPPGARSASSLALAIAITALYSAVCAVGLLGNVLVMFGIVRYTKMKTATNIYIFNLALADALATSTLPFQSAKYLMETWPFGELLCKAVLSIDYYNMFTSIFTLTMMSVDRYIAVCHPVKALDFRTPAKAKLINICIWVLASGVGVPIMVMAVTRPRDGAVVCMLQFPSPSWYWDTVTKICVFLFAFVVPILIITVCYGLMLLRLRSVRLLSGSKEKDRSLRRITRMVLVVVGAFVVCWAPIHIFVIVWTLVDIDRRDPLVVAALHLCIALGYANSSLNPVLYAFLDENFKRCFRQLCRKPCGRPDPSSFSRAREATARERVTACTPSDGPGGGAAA
MOR-DOR inv ag – mu-delta opioid heterodimer inverse agonism. cell-based MOR-DOR heterodimer luminescence. 340,000 tested, 0.21% active. AID 504357. inhibition, % at 9.3 µM. P35372+P41143; in the data active = inhibition above about 22%, passing the limit was not always enough;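 note: 0% = cells with DMSO and 100% = wells without cells with DMSO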
HTR5A ag – activates human HTR5A in OPRM1-OPRD1 agonist counter-screen | P47898 | HTR5A agonist assay, luminescence, cell-based | activation, % at 9.3 µM | 340,000 tested, 0.61% active | AID 504692; in the data active = activation mostly above about 9.5%, no sharp cut-off; inactive = mostly below about 7.6%;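 note: 0% = cells with vehicle only and 100% = reference agonist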
HTR5A inv ctr – counter-screen for OPRM1-OPRD1 inverse agonists: human HTR5A inverse agonism; P47898; AID 504634; 340,000 tested, 0.083% active; HTR5A cell line, luminescence; inhibition, % at 9.3 µM; in the data active = inhibition mostly above about 23%, no sharp cut-off; inactive = mostly below about 18%;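 note: 0% = cells with DMSO and 100% = no-cell wells with DMSO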
MOR ag counter – activates human mu opioid receptor in HTR2A counterscreen. 2,300 tested, 5.3% active. U2OS OPRM1 beta-arrestin PathHunter, luminescence; DMSO 0%, DAMGO 9.3 µM 100%. activation, % at 9.3 µM. AID 624380. shares compounds with m5-HT2A agonist;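 active = mean activation above the mean of DMSO-only wells plus 3 SD, cut at about 0.5% in these data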
HTR2A ag conf – confirmation of mouse HTR2A serotonin receptor agonists; shares compounds with m5-HT2A agonist; CHO-K1 PathHunter beta-arrestin recruitment, luminescence; DMSO 0%, 30 µM serotonin 100%; activation, % at 7.6 µM; 2,300 tested, 19% active;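 active = mean activation across triplicates above the hit threshold derived in the original primary screen, cut at about 15% in these data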
The depositor's hits bear a star; nt = no result given. An excerpt weighted towards active compounds, which were near 1.6% of everything screened.

SMILES	m5-HT2A agonist	MOR-DOR ag	MOR-DOR inv ag	HTR5A ag	HTR5A inv ctr	MOR ag counter	HTR2A ag conf
Cc1c(CCOC(=O)c2ccc(Cl)cc2Cl)sc[n+]1CC(=O)c1ccc(Br)cc1	3.0	4.4	-16.5	7.7	-23.8	nt	nt
COC(=O)CSc1nc2ccc(NC(=O)CSc3nnnn3Cc3ccccc3)cc2s1	2.3	-1.4	8.8	3.8	-10.2	nt	nt
Cc1[nH]c2ccccc2c1NC(=O)CN1CCN(C(=O)c2ccco2)CC1	22.2*	nt	nt	nt	nt	-0.6	81.5*
COc1ccc(NC(=O)CN(c2ccc(C(C)C)cc2)S(=O)(=O)c2c(C)noc2C)cc1OC	14.8*	-2.9	14.7	1.6	-4.8	-0.5	-0.2
O=C(NCC[C@H]1CC[C@@H](NC(=O)C2CCOCC2)[C@@H](CO)O1)Nc1ccc(Cl)cc1	3.9	nt	nt	nt	nt	nt	nt
CCN(CC)C(=O)c1cccc(-c2csc(C(C)(O)c3ccc(F)c(F)c3)n2)c1 (stereo not drawn)	-4.9	nt	nt	nt	nt	nt	nt
CC(C)(C)c1ccc(OCC(=O)N2CCN(c3ncccn3)CC2)cc1	7.9	0.0	0.2	0.2	-26.4	nt	nt
Cn1c(CN2CCCC2)c(C#N)c2ccccc21	2.9	-1.1	7.8	1.6	14.1	nt	nt
Cc1ccc(S(=O)(=O)N2C3CCCCC3O[C@H]2CC(=O)OCc2ccccc2)cc1 (stereo partly drawn)	-4.3	nt	nt	nt	nt	nt	nt
O=C(CN1CCN(c2ccccn2)CC1)Nc1ccc(Oc2ccccc2)cc1	33.5*	-1.7	8.5	-6.2	13.5	-0.6	92.2*
CC(=O)NCCn1c(SCC#N)nc2ccccc2c1=O	14.9*	-3.6	17.9	-1.8	-24.4	-0.4	-1.7
COc1ccc(C(=O)Nc2ccc(OC)c([N+](=O)[O-])c2)cc1Br	24.2*	-2.0	10.0	0.6	11.7	-0.5	13.8
COc1ccccc1-c1ccc2c(c1)C(C)(Cc1ccccc1C#N)C(=O)N2 (stereo not drawn)	7.2	nt	nt	nt	nt	nt	nt
COc1ccccc1CNC(=O)CN(c1ccc(C)cc1)S(=O)(=O)c1c(C)noc1C	17.2*	-2.7	14.1	-0.6	2.3	-0.6	-4.9
NC(=O)c1cccc(-c2coc3c(C(=O)NC4CCCCC4)cccc23)c1	1.5	nt	nt	nt	nt	nt	nt
O=C(C[C@H]1C(=O)N(Cc2ccccc2)C[C@@H]1Cc1ccccc1)Nc1ccc(Br)cc1	-6.3	nt	nt	nt	nt	nt	nt
O=C(CSCC(=O)OCC(=O)c1ccc(Br)cc1)Nc1ccc(Br)cc1	1.1	2.0	-12.3	-2.5	24.1	nt	nt
Cc1nn(CC2CC2)c(=O)n1-c1cccc(Cl)c1	20.3*	-0.8	4.0	-1.0	2.9	-0.5	-3.1
Fc1ccc(CN2CCN(c3ncccn3)CC2)cc1	22.6*	0.3	-2.1	4.3	-10.0	1.3*	142.0*
O=C1c2ccccc2C(=O)N1CCC#C/C=C1\c2ccccc2C(=O)N1c1ccccc1	-1.2	nt	nt	nt	nt	nt	nt
COc1ccccc1NC(=O)CSc1nnc(Cc2cccs2)n1C	6.5	-0.4	2.4	-0.7	-2.4	nt	nt
COc1cccc(C(=O)NNC(=O)CCN2CCN(c3ccccc3)CC2)c1	23.0*	-0.1	0.6	6.3	-25.6	-0.8	48.2*
Cc1ccc(NC(=O)[C@@H]2O[C@H](CO)[C@@H](O)[C@H]2O)cc1C(F)(F)F	-5.9	nt	nt	nt	nt	nt	nt
Cc1cc(N2CCN(C(c3ccccc3)c3ccccc3)CC2)n2ncnc2n1	-3.2	-3.4	20.0	0.1	-15.1	nt	nt
CCCCc1c(-c2ccccc2F)ncn1CCc1ccccc1OC	-6.0	nt	nt	nt	nt	nt	nt
SMILES	m5-HT2A agonist	MOR-DOR ag	MOR-DOR inv ag	HTR5A ag	HTR5A inv ctr	MOR ag counter	HTR2A ag conf
Cc1noc(C)c1C(=O)Nc1sc(C)c(-c2ccccc2)c1C#N	1.9	-0.4	2.0	1.9	-0.2	nt	nt
CCCc1cc(=O)oc2cc(C)cc(OCC(=O)N3C[C@H]4C[C@@H](C3)c3cccc(=O)n3C4)c12	2.6	nt	nt	nt	nt	nt	nt
Cc1ccc(-c2n[nH]c(=O)c3ccccc23)cc1N	3.5	-1.2	6.0	-6.9	21.2	nt	nt
CN(C)c1ccc(/C=C2\SC(=S)N(Nc3ncc(C(F)(F)F)cc3Cl)C2=O)cc1	4.4	-3.6	18.0	3.3	-10.0	nt	nt
COc1cc(C(=O)Nc2cccc(-c3nncn3C)c2)cc(OC)c1OC	15.2*	-1.9	10.2	-6.0	21.7	-0.6	-3.6
C[C@@]12CCC3[C@@](CCC4[C@@]3(C)CCC[C@@]4(C)C(=O)N3CCCCC3)(CC1=O)C2 (stereo partly drawn)	14.4*	-2.8	15.2	-0.1	-3.9	-0.3	-5.1
CCN(C(=O)COC(=O)/C=C/c1c(C)nn(-c2ccccc2)c1C)c1c(N)n(Cc2ccccc2)c(=O)[nH]c1=O	18.4*	-2.1	7.7	0.6	-19.1	-0.7	-3.5
O=S(=O)(Nc1ccc(-c2csc(-c3ccccc3)n2)cc1)c1ccccc1	17.9*	2.6	-13.4	1.9	-6.9	-0.4	4.7
CCOc1ccc(NC(=O)CCN2CCN(c3ccccc3F)CC2)cc1	21.3*	-3.1	16.3	3.0	-9.8	-0.8	45.2*
CN(C)S(=O)(=O)c1ccc(Cl)c(NC(=O)CN2CCc3ccccc3C2)c1	22.6*	0.9	-4.9	2.5	-7.0	0.1	82.0*
CCCCCCCCN1C(=O)[C@H](CC(=O)NCCc2ccccc2OC)C[C@@]2(C(=O)OCC)CCC=C12	-0.6	nt	nt	nt	nt	nt	nt
CCOC(=O)[C@H](CCc1ccccc1)N[C@@H](C)C(=O)N1[C@H](C(=O)O)C[C@@H]2CCC[C@@H]21	43.9*	1.2	-6.7	7.6	-27.0	-0.6	-0.8
Cc1ccc(Nc2ccc([N+](=O)[O-])nc2[N+](=O)[O-])cc1	14.9*	6.3	-39.6	13.6	-35.8	-0.1	-4.5
Cc1ccc(P(=O)(CO)c2ccc(C)cc2)cc1	15.5*	-1.2	6.7	-2.4	12.7	-0.6	-4.9
COc1ccc(C)cc1NC(=O)CCN1CCN(c2ccccc2F)CC1	18.0*	2.5	-11.9	0.0	0.1	-0.5	57.2*
Cc1cc(N2CCN(c3nc4ccccc4s3)CC2)n2ncnc2n1	21.6*	-0.9	4.6	3.1	-10.2	-0.5	3.7
Cc1ccc2c(=O)[nH]c(Cc3ccccc3C(=O)O)nc2c1	14.9*	0.8	-4.5	4.1	-11.8	-0.5	9.7
CCOC(=O)[C@H]1[C@H]2COc3ccc(C)cc3[C@@H]2N2C(=O)CN(Cc3ccco3)C(=O)[C@@]12C	15.2*	-2.2	12.3	5.1	-13.2	-0.6	-1.2
c1ccc(N2CCN(c3nnc(Cc4cccnc4)c4ccccc34)CC2)nc1	17.2*	-2.7	14.2	4.2	-13.6	-0.5	3.4
